Measured values as given in PubChem BioAssay (Tox21).
Records with an inconclusive call do not appear. Entries that show only a call come without a potency. More than one record can exist for a structure, and the calls need not agree. Active and inactive are the calls of the source. Calls follow the shape of the full dose curve.

Experiments:
[1] = biological target: Acetylcholinesterase (Homo sapiens) (UniProt P22303); assay: Acetylcholinesterase (AChE) small molecule antagonists: colormetric cell-based qHTS assay (AID 1347395); also: nearly all actives have a fitted effect of over 30% in size; also: potency is read from the fitted curve at half-maximal effect
Sequence of Acetylcholinesterase (Homo sapiens) (P22303 whole entry, looked up): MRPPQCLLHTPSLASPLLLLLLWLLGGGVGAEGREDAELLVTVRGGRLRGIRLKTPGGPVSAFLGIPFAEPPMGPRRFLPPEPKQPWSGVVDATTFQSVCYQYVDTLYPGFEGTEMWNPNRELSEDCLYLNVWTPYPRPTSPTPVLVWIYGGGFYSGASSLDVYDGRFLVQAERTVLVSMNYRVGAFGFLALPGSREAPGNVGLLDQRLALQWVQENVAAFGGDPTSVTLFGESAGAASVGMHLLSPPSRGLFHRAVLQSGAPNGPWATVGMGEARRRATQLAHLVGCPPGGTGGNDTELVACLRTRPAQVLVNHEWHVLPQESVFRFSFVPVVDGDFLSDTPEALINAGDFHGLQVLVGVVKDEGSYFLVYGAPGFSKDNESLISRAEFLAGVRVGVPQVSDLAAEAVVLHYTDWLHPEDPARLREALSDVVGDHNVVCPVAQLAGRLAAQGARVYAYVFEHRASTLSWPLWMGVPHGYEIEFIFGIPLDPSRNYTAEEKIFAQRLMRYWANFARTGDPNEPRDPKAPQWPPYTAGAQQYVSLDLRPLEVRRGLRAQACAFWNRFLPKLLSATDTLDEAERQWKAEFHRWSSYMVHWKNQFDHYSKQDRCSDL
Outline: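 Colorimetric read-out: DTNB detects thiocholine released when cellular AChE in SH-SY5Y cells hydrolyses acetylthiocholine. Cells attached overnight, received compound for 30 min at 37 C, then substrate mix for 90 min at 37 C.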

[2] = biological target: Acetylcholinesterase (Homo sapiens) (UniProt P22303); assay: Acetylcholinesterase (AChE) small molecule antagonists: enzyme-based qHTS assay (AID 1347397); conditions: Potency: AChE enzyme activity inhibition; outcome: AChE enzyme activity inhibition; also: nearly all actives have a fitted effect of over 55% in size; also: potency is read from the fitted curve at half-maximal effect
Outline: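 First, recombinant human AChE (50 mU/mL as dispensed) received test compound or DMSO. Second, plates stood 30 min at room temperature. Third, DTNB and acetylthiocholine were added, followed by 10 min at room temperature and colorimetric detection.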

[3] = biological target: Acetylcholinesterase (Homo sapiens) (UniProt P22303); assay: Acetylcholinesterase (AChE) small molecule antagonists: fluorescence cell-based qHTS assay (AID 1347398); conditions: Potency: AChE activity; outcome: AChE activity; also: nearly all actives have a fitted effect of over 50% in size; also: potency is read from the fitted curve at half-maximal effect
Outline: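 Homogeneous quantitative HTS format. SH-SY5Y cells seeded at 2,000 per well settle overnight at 37 C. Compound pretreatment runs 30 min (37 C, 5% CO2); substrate/probe mix then reacts 40 min at RT before reading 490/520 nm.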

[4] = biological target: Acetylcholinesterase (Homo sapiens) (UniProt P22303); assay: Acetylcholinesterase (AChE) small molecule antagonists: enzyme-based qHTS assay with human liver microsomes (AID 1347399); conditions: Potency: qHTS inhibition; outcome: qHTS inhibition; also: nearly all actives have a fitted effect of over 60% in size
Outline: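 Recombinant human AChE (50 mU/mL in the enzyme mix) and human liver microsomes (0.25 mg/mL final) were preincubated with compound and NADPH (0.25 mg/mL final) for 30 min at 37 C. Acetylthiocholine/DTNB was then added; thiocholine was read colorimetrically after 10 min at room temperature.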

Row | SMILES | Potency [1] | Potency [2] | Potency [3] | Potency [4] | activity, negative = inhibition [1] | activity change, negative = inhibition [2] | activity change, negative = inhibition [3] | activity change, negative = inhibition [4]
1 | Nc1ccc([N+](=O)[O-])c(N)c1 | inactive | inactive | inactive | inactive | – | – | – | –
2 | CC(=O)CCC(C)C | inactive | inactive | inactive | inactive | – | – | – | –
3 | C[C@H](CCC(=O)O)[C@H]1CC[C@H]2[C@@H]3CC[C@@H]4C[C@H](O)CC[C@]4(C)[C@H]3C[C@H](O)[C@]12C | inactive | inactive | inactive | inactive | – | – | – | –
4 | CC1(C)Oc2ccc(C#N)cc2[C@@H](N2CCCC2=O)[C@@H]1O | inactive | inactive | inactive | inactive | – | – | – | –
5 | c1ccc2cnncc2c1 | inactive | inactive | inactive | inactive | – | – | – | –
6 | NC(=O)C(=O)N/N=C/c1ccc([N+](=O)[O-])o1 | inactive | inactive | inactive | inactive | – | – | – | –
7 | FC(F)(F)C(Cl)Br (stereo not given) | inactive | inactive | inactive | inactive | – | – | – | –
8 | COCC(O)CO (stereo not given) | inactive | inactive | inactive | inactive | – | – | – | –
9 | C[CH2][Ge]([Cl])([CH2]C)[CH2]C | inactive | inactive | inactive | inactive | – | – | – | –
10 | CCCCCCCCCCCCCOC(=O)CCSCCC(=O)OCCCCCCCCCCCCC | – | – | – | – | 3.05% [at 23.6 µM] (inactive) | 1.34% [at 23.6 µM] (inactive) | -0.492% [at 23.8 µM] (inactive) | 0.346% [at 23.6 µM] (inactive)
11 | CC(=O)C(C)O (stereo not given) | inactive | inactive | inactive | inactive | – | – | – | –
12 | CCCCCCCCCCCCCCNCCO | inactive | inactive | inactive | inactive | – | – | – | –
13 | O=C(O)c1c(Cl)ccc(Cl)c1Cl | inactive | inactive | inactive | inactive | – | – | – | –
14 | CCCOCCOCCO | inactive | inactive | inactive | inactive | – | – | – | –
15 | C=C(C)C(=O)OCC1CCCO1 (stereo not given) | inactive | inactive | inactive | inactive | – | – | – | –
16 | CC(C)(CO)[C@@H](O)C(=O)NCCCO | inactive | inactive | inactive | inactive | – | – | – | –
17 | O[Si](c1ccccc1)(c1ccccc1)c1ccccc1 | inactive | inactive | inactive | inactive | – | – | – | –
18 | CCOCC(=O)O | 36.4 µM (active) and inactive | inactive | inactive | inactive | – | – | – | –
19 | CC1=NN(c2ccccc2)C(=O)C1 | inactive | 35.8 µM (active) and inactive | 5.06 µM (active) and inactive | inactive | – | – | – | –
20 | CCCCCCCCCCCC(=O)OCC(C)OC(=O)CCCCC(=O)O (stereo not given) | inactive | inactive | inactive | inactive | – | – | – | –
21 | CCCCN(CCO)CCCC | inactive | inactive | inactive | inactive | – | – | – | –
22 | CC(=O)OC(C)(C)C1CC=C(C)CC1 (stereo not given) | inactive | inactive | inactive | inactive | – | – | – | –
23 | Cc1ccc([N+](=O)[O-])c(N)c1 | inactive | inactive | inactive | inactive | – | – | – | –
24 | COC(=O)CCCC(=O)O | inactive | inactive | inactive | inactive | – | – | – | –
25 | CC[C@H](C)C(=O)O[C@H]1C[C@H](O)C=C2C=C[C@H](C)[C@H](CC[C@@H](O)C[C@@H](O)CC(=O)O)[C@H]21 | inactive | inactive | inactive | inactive | – | – | – | –
26 | CC(=O)[C@H]1CC[C@H]2[C@@H]3C[C@H](C)C4=CC(=O)CC[C@]4(C)[C@H]3[C@@H](O)C[C@]12C | inactive | inactive | inactive | inactive | – | – | – | –
27 | CC(=O)OC(C)c1ccccc1 (stereo not given) | inactive | inactive | inactive | inactive | – | – | – | –
28 | COC(=O)C(C)Oc1ccc(Oc2ncc(C(F)(F)F)cc2Cl)cc1 (stereo not given) | inactive | inactive | inactive | inactive | – | – | – | –
29 | Sc1nc(S)nc(S)n1 | inactive | inactive | inactive | inactive | – | – | – | –
30 | CC(C)N(C)C | inactive | inactive | inactive | inactive | – | – | – | –
